This is a sample that favours compounds with a hit; in the whole collection about 1.1% have one here.
MOR-DOR ag-1 = OPRM1-OPRD1 heterodimerization agonism. 0.3% of 340,000 active. activation, % at 9.3 µM. cells, luminescence;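 also: 0% = vehicle-treated cells and 100% = reference agonist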
MOR-DOR inv ag = mu-delta opioid heterodimer inverse agonism; inhibition, % at 9.3 µM; cell-based MOR-DOR heterodimer luminescence; P35372+P41143; 0.21% of 340,000 active; AID 504357; in the data active = inhibition above about 22%, passing the limit was not always enough;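 also: 0% = cells with DMSO and 100% = wells without cells with DMSO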
HTR5A ag ctr = HTR5A agonism, opioid heterodimer counter-screen; P47898; HTR5A agonist assay, luminescence, cell-based; activation, % at 9.3 µM; 0.61% of 340,000 active; AID 504692; in the data active = activation mostly above about 9.5%, no sharp cut-off; inactive = mostly below about 7.6%;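 also: 0% = cells with vehicle only and 100% = reference agonist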
Target sequence (P47898 whole entry, looked up): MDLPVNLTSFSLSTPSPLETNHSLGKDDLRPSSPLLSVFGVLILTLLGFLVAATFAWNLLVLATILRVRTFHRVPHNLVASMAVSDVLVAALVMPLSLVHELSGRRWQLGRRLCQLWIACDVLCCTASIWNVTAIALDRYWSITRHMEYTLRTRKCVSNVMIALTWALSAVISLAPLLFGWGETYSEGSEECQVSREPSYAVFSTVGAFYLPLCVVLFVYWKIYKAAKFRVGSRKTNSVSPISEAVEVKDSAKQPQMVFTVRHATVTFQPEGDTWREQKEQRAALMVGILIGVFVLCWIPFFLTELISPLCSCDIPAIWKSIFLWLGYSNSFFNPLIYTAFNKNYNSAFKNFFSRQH
HTR5A inv ag = HTR5A inverse agonism, opioid heterodimer counter-screen; P47898; HTR5A cell line, luminescence; inhibition, % at 9.3 µM; 0.083% of 340,000 active; AID 504634; in the data active = inhibition mostly above about 23%, no sharp cut-off; inactive = mostly below about 18%;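 also: 0% = cells with DMSO and 100% = no-cell wells with DMSO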
MOR-DOR ag-2 = counter-screen for HTR5A agonists: OPRM1-OPRD1 heterodimerization agonism | shares compounds with HTR5A ag ctr | U2OS counter-screen cells, complementation luminescence, 3 h | activation, % at 9.3 µM | 13% of 800 active | AID 504913
HTR5A ag conf = confirmation of human HTR5A agonists; shares compounds with HTR5A ag ctr; HTR5A agonist cell assay, luminescence; activation, % at 9.3 µM; 17% of 800 active; in the data active = activation above about 17%;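 also: 0% = cells with vehicle only and 100% = full reference agonist response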
* = called active by the depositor; x = not tested or not shown. Rule as the data show it, unless noted: active = activation above about 18%; inactive = the rest.

SMILES	MOR-DOR ag-1	MOR-DOR inv ag	HTR5A ag ctr	HTR5A inv ag	MOR-DOR ag-2	HTR5A ag conf
COc1ccc(CN(C(=O)CSc2nnc(-c3c[nH]c4ccccc34)o2)c2ccc(F)cc2)cc1OC	4	-23	16*	-44	27*	1
O=C(NNc1ncc(C(F)(F)F)cc1Cl)c1c(Cl)cccc1Cl	-5	24	-2	28	x	x
Cc1cc(C)cc(OCC(=O)Nc2nc(-c3ccccn3)cs2)c1	2	-11	21*	-30	0	64*
O=C1NC(c2ccccc2)=C(c2nc3ccccc3s2)C(c2ccc(O)cc2)N1 (stereo not drawn)	4	-23	38*	-71	13	8
Cc1nc(-c2ccc(C#N)cc2)cs1	1	-4	15*	-13	13	4
COC(=O)c1c(NC(=O)c2ccccc2C(=O)O)sc2c1CCC2	-1	7	20*	-10	1	-2
CCOc1ncccc1C(=O)N(CC)CC(=O)NCc1ccc(F)cc1	-1	7	6	-16	x	x
CN(C)S(=O)(=O)c1cccc(C(=O)Nc2cc3c(cc2C(=O)O)OCCCO3)c1	0	-1	3	-13	x	x
CC(C)c1ccc(-c2nnn(Cc3nc4ccccc4s3)n2)cc1	4	-18	21*	2	3	1
CS(=O)(=O)c1ccc(Cl)c(NC(=O)COC(=O)CCN=C2NS(=O)(=O)c3ccccc32)c1	-1	5	0	11	x	x
Cc1ccc(NC(=O)CS(=O)CC(=O)N2CCN(c3ccccc3)CC2)cc1 (stereo not drawn)	-2	13	2	5	x	x
CC(=O)Nc1nc2ccc(S(=O)(=O)N3CCCCC3)cc2s1	-2	12	3	13	x	x
O=C(NC(Cc1ccccc1)C(=O)O)c1ccco1 (stereo not drawn)	-2	10	2	-7	x	x
COc1ccc(C2C(C#N)=C(N)Oc3cc(C)n(Cc4ccco4)c(=O)c32)cc1 (stereo not drawn)	-1	5	3	-15	x	x
COc1ccc(NC(=O)Cc2nc3ccccc3[nH]2)cc1	8	-47	28*	-35	3	19*
O=C(/C=C/c1ccccc1Cl)N1CCCN(C(=O)/C=C/c2ccccc2Cl)CC1	0	-2	5	-3	x	x
CCOC(=O)c1c(NC(=O)CSc2n[nH]c(-c3ccco3)n2)sc(C)c1C	0	0	5	-24	x	x
COc1ccc(C(=O)O/N=C(\N)Cc2ccc(Cl)cc2)cc1OC	10	-59	25*	-10	7	6
CCOC(=O)[C@@H]1[C@H]2COc3ccc(Br)cc3[C@@H]2N2C(=O)N(c3ccc(C)cc3)C(=O)[C@@]12C	-2	10	-4	1	x	x
Cc1oc2c(c(=O)c1C)C(=O)CC(c1ccccc1)C2 (stereo not drawn)	-2	10	2	2	x	x
COC(=O)/C=C/c1c(C)nc(NCc2ccccc2)nc1Cl	4	-18	1	-5	x	x
CS(=O)(=O)c1ccc2nc(NC(=O)CCNC(=O)c3ccc([N+](=O)[O-])cc3)sc2c1	3	-17	20*	-59	1	4
CCOC(=O)c1c(NC(=O)CSc2nnc3c(n2)[nH]c2ccc(F)cc23)sc(C(C)=O)c1C	-2	12	-1	23	x	x
CCC(C)NS(=O)(=O)c1ccc(S(=O)(=O)N(CC(=O)Nc2ccccc2)Cc2ccco2)cc1 (stereo not drawn)	1	-4	15*	-9	-1	2
COc1ccc(NC2CCCN(C(=O)c3ccc(CSC)o3)C2)cc1OC (stereo not drawn)	3	-15	3	-5	x	x
SMILES	MOR-DOR ag-1	MOR-DOR inv ag	HTR5A ag ctr	HTR5A inv ag	MOR-DOR ag-2	HTR5A ag conf
Cc1cc(=O)c(C(=O)O)nn1-c1ccccc1C(F)(F)F	0	0	15*	-4	0	-2
Cn1c(CN2CCCCC2)nc2cc(NC(=O)c3ccc(Cl)cc3)ccc21	2	-9	39*	-146	2	44*
O=C(CSc1n[nH]c(=O)n1C1CC1)Nc1ccc(F)c([N+](=O)[O-])c1	-2	8	14*	-39	51*	6
Cc1ccc(-c2noc(CN3CCN(c4ccccc4F)CC3)n2)cc1	2	-9	20*	-55	-4	-4
Cc1cc(C(C)(C)C)cc(C)c1CC1=NCCN1	-1	4	90*	-236	0	90*
CCOC(=O)C1(Cc2cccc(OC)c2)CCCN(Cc2cc(C(C)C)n[nH]2)C1 (stereo not drawn)	0	-1	16*	-20	3	38*
